Compounds with a hit are over-represented: about 4% of the library has one in this group of screens.
GBA mod: alters purified human glucocerebrosidase activity; Potency, µM; actives 1.1% (n = 48,000); purified enzyme, resorufin glucoside fluorescence (screen aimed at inhibitors), 20 min; P04062; AID 360; in the data active means potency below about 15 µM; inconclusive means mostly about 16 µM to 33 µM;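 further: the screen sought inhibitors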
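Normal human glucocerebrosidase (0.2 nM final) was assayed with resorufin β-D-glucopyranoside (30 uM final) in 50mM citric acid/KH2PO4, 10mM sodium taurocholate, 0.01% tween-20, pH 5.9. Compounds were titrated; fluorescence (Ex 548, Em 600) read after 20 min at RT.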
TSHR ag: activates the human thyroid stimulating hormone receptor. HEK293-CNG-TSHR cells (CNG channel as cAMP sensor), membrane potential dye, cAMP. Potency, µM (doses to about 57.1 µM), most hits filed as activators. actives 0.48% (n = 73,000); active means well fitted activation curve with a large enough effect in the main read-out, with a control signal flat, not every such curve was filed as active; inconclusive means small, poorly fitted or top-dose-only effect, or a change in a side signal; inactive means no such curve, though single readings can be large or run the other way; reference of the percent scale not stated here;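 further: the control signal comes from parental cells without the receptor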
Target sequence (P16473 whole entry, looked up): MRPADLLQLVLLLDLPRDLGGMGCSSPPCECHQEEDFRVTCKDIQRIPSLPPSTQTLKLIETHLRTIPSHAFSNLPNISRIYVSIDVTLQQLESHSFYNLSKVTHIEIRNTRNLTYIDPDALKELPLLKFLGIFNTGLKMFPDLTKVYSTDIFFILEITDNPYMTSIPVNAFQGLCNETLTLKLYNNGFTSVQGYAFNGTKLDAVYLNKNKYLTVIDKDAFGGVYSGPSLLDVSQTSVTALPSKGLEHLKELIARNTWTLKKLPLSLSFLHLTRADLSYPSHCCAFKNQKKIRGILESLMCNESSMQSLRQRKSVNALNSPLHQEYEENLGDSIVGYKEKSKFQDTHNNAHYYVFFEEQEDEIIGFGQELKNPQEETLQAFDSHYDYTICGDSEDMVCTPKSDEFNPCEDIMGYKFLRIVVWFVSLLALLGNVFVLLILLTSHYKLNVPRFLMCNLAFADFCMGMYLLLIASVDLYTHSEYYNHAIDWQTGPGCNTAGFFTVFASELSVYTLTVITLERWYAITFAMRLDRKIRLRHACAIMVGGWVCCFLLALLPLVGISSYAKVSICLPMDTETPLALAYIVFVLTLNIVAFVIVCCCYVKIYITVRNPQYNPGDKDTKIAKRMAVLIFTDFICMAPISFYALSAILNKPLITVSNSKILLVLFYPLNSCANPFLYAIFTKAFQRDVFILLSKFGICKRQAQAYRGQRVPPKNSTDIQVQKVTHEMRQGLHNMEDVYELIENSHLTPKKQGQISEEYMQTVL
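cAMP rise detected as CNG-channel membrane depolarization by fluorescent dye (emission 590 nm), 30 min after compound, following 60 min dye loading containing 100 uM RO 20-1724 at room temperature. Cells: TSHR/CNG HEK 293, with parental CNG HEK 293 as control.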
Bst PK mod: pyruvate kinase (B. stearothermophilus) modulation; AID 361; Potency, µM; actives 1.2% (n = 51,000); purified pyruvate kinase, luminescence ATP production; ribose 5-phosphate activator present at AC10; in the data active means potency below about 11 µM; inconclusive means mostly about 12 µM to 25 µM;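 the screen sought inhibitors and activators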
HEK293 cAMP ctrl: parental HEK293 cAMP activation (counter-screen). actives 2.5% (n = 73,000). parental HEK293 CNG cAMP sensor, membrane potential fluorescence. Potency, µM (top dose mostly 57.1 µM), hits mostly activators; active means well fitted activation curve with a large enough effect; inconclusive means small, poorly fitted or top-dose-only effect; inactive means no such curve, though single readings can be large or run the other way; further: nearly all actives have a fitted effect of over 55% in size
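Parental HEK 293 cells stably expressing a modified CNG channel (no TSHR) report cAMP rise as membrane depolarization. Membrane potential dye with 100 uM RO 20-1724 was loaded for 60 min at room temperature, then compound added for 30 min; fluorescence read at 590 nm.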
A number is an active result; – = inactive; ? = inconclusive; · = not tested or not shown; [ ] = another dose, or the depositor's remark.

SMILES | GBA mod | TSHR ag | Bst PK mod | HEK293 cAMP ctrl
Cc1cccc(-n2c(SCC(=O)NCc3ccco3)nc3ccccc3c2=O)c1 | – | ? | – | ?
O=C(COC(=O)C1CCCN1S(=O)(=O)c1ccc(Cl)cc1)Nc1ccc2c(c1)OCO2 (stereo unspecified) | ? | – | – | –
C=CCNc1oc(-c2ccc(OC)cc2)nc1C#N | 15 | – | · | –
O=C(O)c1ccc(S(=O)(=O)Cc2ccccc2)cc1 | – | ? | – | 3.2µM
CCCNC(=O)OC[C@@H]1O[C@H](CCO/N=C(\C)CCN2CCCCc3nc(C)c(C)cc32)C=C[C@@H]1Oc1ccc(OC)cc1 | · | –[11.4 µM] | · | –[11.4 µM]
CCNc1nc(CC)nc2c1oc1ccccc12 | – | – | 5 | –
CCSc1nnc(C)n1-c1ccc(C(=O)O)cc1 | – | – | 6.6 | –
Cc1cc(Cl)ccc1OC(C)C(=O)Nc1ccccc1N1CCOCC1 (stereo unspecified) | – | ? | – | 25µM
OCCN1CCN(C(=S)c2ccc(Cl)c(Cl)c2)CC1 | 10 | ? | · | –
CCOC(=O)c1cc(C)sc1N1C(=O)C2C3C=CC(C3)C2C1=O (stereo unspecified) | – | 2µM | – | –
CC1=CC(=O)C2=C(C)CC[C@@H]3[C@H](OC(=O)[C@H]3C)[C@H]12 | · | – | · | –
CCN(CC)CCC[C@H](C)Nc1c2ccc(Cl)cc2nc2ccc(OC)cc12 | · | – | · | –
O=C(NC1CC1)c1ccc(-c2nc3ccccc3s2)s1 | – | – | 0.8 | –
CN(Cc1ccco1)c1nc(-c2ccoc2)nc2ccccc12 | · | ? | · | 16µM
Cc1nonc1NC(=O)CSc1nc(C2CCCCC2)nc2ccccc12 | ? | ? | – | 25µM
Cc1nc(NCc2ccco2)c2c3c(sc2n1)CCC3 | – | ? | · | 16µM
CC1CCCCN1C(=O)Cn1c(=O)n(C2CCCCC2)c(=O)c2ccccc21 (stereo unspecified) | – | 16µM | – | –
Clc1ccc2c(NC3CCC(N4CCCCC4)CC3)ccnc2c1 (stereo unspecified) | · | –[11.4 µM] | · | –[11.4 µM]
O=C(Nc1nc2ccccc2[nH]1)C1CCCO1 (stereo unspecified) | · | – | · | –
C[N+](C)(C)CCN(Cc1cccs1)c1ccccn1 | · | –[11.4 µM] | · | –[11.4 µM]
O[C@@H](c1cc([C@@]23C[C@H]4CC[C@@H]2C[C@H](C4)C3)nc2c(Cl)cc(Cl)cc12)[C@@H]1CCCCN1 | · | –[11.4 µM] | · | –[11.4 µM]
O=C(CSc1nc2ccccc2c(=O)n1-c1ccccc1)NCc1ccco1 | – | ? | – | 25µM
Cc1ccc(-c2nnn(CC(=O)N(c3ccc(F)cc3)C(C(=O)NC3CCCC3)c3ccco3)n2)o1 (stereo unspecified) | – | – | – | –
CCCCCc1cc(O)c2c(C)cc(=O)oc2c1 | · | ? | · | 3.2µM
O=C(c1cc(-c2ccc(O)cc2)on1)N1CCc2ccccc2C1 | · | ? | · | 20µM
SMILES | GBA mod | TSHR ag | Bst PK mod | HEK293 cAMP ctrl
CCOc1ccc(-c2cc(C(=O)N3CCN(C)CC3)c3ccccc3n2)cc1 | – | – | 3.1 | –
CCn1c(=S)sc2c(=O)n(-c3ccccc3)c(SCC(=O)NCc3ccco3)nc21 | – | ? | – | 20µM
CCC1Oc2ccc(C)cc2N(CC(=O)N(Cc2cccnc2)Cc2ccc(C)o2)C1=O (stereo unspecified) | – | ? | – | ?
OC(Cc1ccccc1)(Cc1ccccc1)c1ccccc1 | · | –[11.4 µM] | · | –[11.4 µM]
CCc1nnc(NC(=O)c2ccncc2)s1 | – | – | – | –
CCn1nnnc1NCc1cccn1C | – | ? | – | 25µM
Cc1ccc([C@@]2(C)CC/C(=N/N=C3\CC[C@](C)(c4ccc(C)c(C)c4)c4cc(C)c(C)cc43)c3cc(C)c(C)cc32)cc1C | · | –[11.4 µM] | · | –[11.4 µM]
O=C(c1cnc2sccn2c1=O)N(Cc1ccccc1)c1ccccn1 | · | – | · | –
Cc1ccc(-c2nn(CC(=O)NCCN3CCOCC3)c(=O)c3ccccc23)cc1 | – | · | – | –
CCN1CCN(c2ncc(C(=O)Nc3c(F)cc(F)cc3Br)c3ccccc23)CC1 | 12 | ? | – | ?
Nc1ccn([C@@H]2O[C@H](COC(=O)C34CC5CC(CC(C5)C3)C4)[C@@H](O)[C@@H]2O)c(=O)n1 | · | –[11.4 µM] | · | –[11.4 µM]
CCOc1ccc(-c2nc(C#N)c(NCC(C)C)o2)cc1 | · | · | – | ·
Cc1ccc(NC(=O)Cn2cccc2)cc1C | · | ? | – | ?
Cc1ccc(S(=O)(=O)NC(=O)OC23COCN2COC3)cc1 | · | –[11.4 µM] | · | –[11.4 µM]
NCCOC[C@H](N)C(=O)O | · | –[11.4 µM] | · | –[11.4 µM]
COC(=O)N1CCC[C@@]2(CCN(C(=O)Nc3cccc(C#N)c3)C2)C1 | · | – | · | –
O=C(CSc1nnc(-c2ccccc2)o1)N1CCc2ccccc2C1 | – | · | – | –
COc1ccccc1CNc1ncncc1-c1ccccc1CN(C)C | · | – | · | –
CCc1nnc(NC(=O)c2ccc(S(=O)(=O)NCC(C)C)cc2)s1 | 1.8 | – | – | –
O=S(=O)(c1ccccc1S(=O)(=O)N1CCCCC1)N1CCCCC1 | – | ? | – | ?
O=c1ccn([C@H]2O[C@H](CO)[C@@H](O)[C@@H]2O)c(=O)[nH]1 | · | – | · | –
CCOC(=O)c1ccccc1NC(=O)CSc1nc2ccccc2o1 | – | ? | – | 25µM
N=C(N)SCc1cccc2c(=O)cc(-c3ccccc3)oc12 | · | –[11.4 µM] | · | –[11.4 µM]
CC(=O)Nc1ccc(S(=O)(=O)N2CCN(c3cc(C)nc4ccccc34)CC2)cc1 | 11 | – | – | –
COc1ccccc1CNc1ncncc1-c1ccccc1OC | · | ? | · | 10µM
SMILES | GBA mod | TSHR ag | Bst PK mod | HEK293 cAMP ctrl
C[C@H](CCC(=O)O)[C@H]1CC[C@@H]2[C@@H]3CC[C@H]4C[C@@H](O)CC[C@@]4(C)[C@@H]3C[C@H](O)[C@@]21C | · | –[11.4 µM] | · | –[11.4 µM]
Cc1cc(C)n2nc(SCc3ncc(-c4ccccc4)o3)nc2n1 | – | – | – | –
Cc1c(-c2nc(N)nc(C3CC3)c2C)nc(N)nc1C1CC1 | · | –[11.4 µM] | · | –[11.4 µM]
CN(CCNC(=O)C1CC(=O)N(c2ccc(F)c(Cl)c2)C1)Cc1ccccc1 (stereo unspecified) | 15 | – | – | –
CN(Cc1ccccc1)C(=O)CSc1nc2ccccc2c(=O)n1Cc1ccco1 | ? | ? | – | 25µM
c1ccc(-c2cnc(CSc3ncnc4sccc34)o2)cc1 | – | ? | – | 16µM
O=C(Nc1c2c(nn1-c1ccc(Cl)cc1)CS(=O)(=O)C2)c1ccc2c(c1)OCO2 | – | ? | – | 25µM
Cc1ccc(S(=O)(=O)N(CC(=O)N2CCC(C(N)=O)CC2)Cc2ccc(F)cc2)cc1 | · | – | · | –
COc1cccc(/C=N/n2c(-c3ccco3)nc3ccccc3c2=O)c1 | – | ? | – | 16µM
Cc1sc2nc(SCC(=O)NCc3ccco3)n(-c3ccccc3)c(=O)c2c1C | – | · | – | –
COc1cccc(N2CCN(Cc3nc(N)nc(N4CCCc5ccccc54)n3)CC2)c1 | 11 | · | – | –
O=C(Nc1ccc(-c2nc3ccccc3[nH]2)cc1)C1CCCO1 (stereo unspecified) | – | – | 3.2 | –
Nc1c(C(=O)OCC2CCCO2)c2nc3ccccc3nc2n1C1CCCCC1 (stereo unspecified) | ? | · | 8.9 | –
O=C(Nc1cnccn1)c1cccc(C(F)(F)F)c1 | – | ? | – | 20µM
CN1CCN(c2ncc3nc(-c4cccc(C#N)c4)c(=O)n(Cc4ccc(F)cc4)c3n2)CC1 | · | – | · | –

Assay outcomes deposited in PubChem BioAssay by National Center for Advancing Translational Sciences (NCATS).
